Where a name gives a salt, the structure may show the parent alone. ± gives the standard deviation of the averaged measurements.
How the values were obtained:
Test in all cases: growth (OD600 after 10 h); higher = more growth (less inhibition)
[1] = test system: E. coli TESEC Alr+ wild-type control; conditions: compound 0.1 mM; raw OD600 reference: median of DMSO wells 0.241, cell-free background 0.041
Procedure: (§1)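 TESEC Mtb Alr E. coli, or the Alr+ wild-type control, in 384-well plates with Prestwick library compounds at 0.1 mM and 1% DMSO, across arabinose induction levels of 1E3 to 1E7 nM. Growth is read as OD600 after 10 h at 37 °C in triplicate biological replicates.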

E. coli TESEC Mtb Alr [2] = conditions: compound 0.1 mM
Procedure: as §1

E. coli TESEC Mtb Asd = conditions: compound 0.1 mM
Procedure: (§2)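 TESEC E. coli strains in which the native enzyme is deleted and replaced by arabinose-inducible Mtb Asd, DapB, CysH or TrpD, each grown in its selective medium. Strains were screened against the Prestwick library at 0.1 mM and 1% DMSO in 384-well format at low and high arabinose induction. Growth is read as OD600 after 10 h in triplicate.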

E. coli TESEC Mtb DapB = conditions: compound 0.1 mM
Procedure: as §2

[3] = test system: E. coli TESEC Alr+ wild-type control; conditions: compound 0.1 mM; raw OD600 reference: median of DMSO wells 0.49, cell-free background 0.052
Procedure: (§3)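 TESEC Mtb Alr E. coli (ΔaraC ΔtolC ΔentC Δalr ΔdadX, arabinose-inducible Mtb Alr) or the Alr+ wild-type control strain, grown in defined M9-fructose medium without D-alanine in 96-well plates with Prestwick library compounds at 0.1 mM and 1% DMSO. Low Alr induction is 0.1 µM arabinose and high induction is 10 mM arabinose.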

E. coli TESEC Mtb Alr [4] = conditions: compound 0.1 mM; remark: listed apart in the source
Procedure: as §3

[5] = arabinose 1000 nM, raw OD600 reference: median of DMSO wells 0.294, cell-free background 0.041
[6] = arabinose 10000 nM, raw OD600 reference: median of DMSO wells 0.264, cell-free background 0.041
[7] = arabinose 100000 nM, raw OD600 reference: median of DMSO wells 0.201, cell-free background 0.041
[8] = arabinose 1000000 nM, raw OD600 reference: median of DMSO wells 0.193, cell-free background 0.041
[9] = arabinose 10000000 nM, raw OD600 reference: median of DMSO wells 0.146, cell-free background 0.041
[10] = arabinose induction (level): High, raw OD600 reference: median of DMSO wells 0.331, cell-free background 0.041
[11] = arabinose induction (level): Low, raw OD600 reference: median of DMSO wells 0.417, cell-free background 0.041
[12] = arabinose induction (level): High, raw OD600 reference: median of DMSO wells […], cell-free background 0.041
[13] = arabinose induction (level): Low, raw OD600 reference: median of DMSO wells 0.227, cell-free background 0.041
[14] = arabinose 100 nM, raw OD600 reference: median of DMSO wells 0.413, cell-free background 0.052
[15] = arabinose 10000000 nM, raw OD600 reference: median of DMSO wells […], cell-free background 0.052

Structure (SMILES) | growth [1] | growth (E. coli TESEC Mtb Alr [2]; [5]) | growth (E. coli TESEC Mtb Alr [2]; [6]) | growth (E. coli TESEC Mtb Alr [2]; [7]) | growth (E. coli TESEC Mtb Alr [2]; [8]) | growth (E. coli TESEC Mtb Alr [2]; [9]) | growth (E. coli TESEC Mtb Asd; [10]) | growth (E. coli TESEC Mtb Asd; [11]) | growth (E. coli TESEC Mtb DapB; [12]) | growth (E. coli TESEC Mtb DapB; [13]) | growth [3] | growth (E. coli TESEC Mtb Alr [4]; [14]) | growth (E. coli TESEC Mtb Alr [4]; [15])
CN[C@@H]1[C@H](O)[C@H](NC)[C@H]2O[C@@]3(O)C(=O)C[C@@H](C)O[C@H]3O[C@@H]2[C@H]1O [Spectinomycin dihydrochloride] | 0.0517 ± 0.00091 | 0.0841 ± 0.0062 | 0.0632 ± 0.0013 | 0.075 ± 0.0085 | 0.0512 ± 0.00079 | 0.05437 ± 0.00031 | 0.0788 ± 0.0045 | 0.0788 ± 0.0017 | 0.0987 ± 0.0037 | 0.104 ± 0.013 | 0.228 ± 0.023 | 0.308 ± 0.021 | 0.0979 ± 0.014
CC(=O)OCC(CCn1cnc2cnc(N)nc21)COC(C)=O [Famciclovir] | 0.23 ± 0.005 | 0.288 ± 0.0069 | 0.269 ± 0.0058 | 0.184 ± 0.031 | 0.21 ± 0.021 | 0.14 ± 0.0045 | 0.284 ± 0.048 | 0.386 ± 0.039 | 0.179 ± 0.0051 | 0.199 ± 0.031 | 0.56 ± 0.17 | 0.4163 ± 0.0038 | 0.346 ± 0.0062
CC(=O)N(CC(O)CN(C(C)=O)c1c(I)c(C(=O)NCC(O)CO)c(I)c(C(=O)NCC(O)CO)c1I)c1c(I)c(C(=O)NCC(O)CO)c(I)c(C(=O)NCC(O)CO)c1I (stereo not drawn) [Iodixanol] | 0.235 ± 0.0081 | 0.303 ± 0.015 | 0.26 ± 0.0054 | 0.182 ± 0.022 | 0.177 ± 0.0052 | 0.1415 ± 0.00091 | 0.358 ± 0.082 | 0.421 ± 0.015 | 0.206 ± 0.0036 | 0.215 ± 0.043 | 0.537 ± 0.093 | 0.406 ± 0.013 | 0.334 ± 0.0038
COc1ccnc(C[S+]([O-])c2nc3cc(OC(F)F)ccc3[nH]2)c1OC (stereo not drawn) [Pantoprazole sodium] | 0.168 ± 0.0022 | 0.218 ± 0.0049 | 0.28 ± 0.0076 | 0.18 ± 0.011 | 0.119 ± 0.0037 | 0.137 ± 0.0065 | 0.308 ± 0.1 | 0.296 ± 0.057 | 0.189 ± 0.0071 | 0.194 ± 0.018 | 0.451 ± 0.013 | 0.399 ± 0.011 | 0.291 ± 0.022
CN1CCCN=C1/C=C/c1cccs1 [Pyrantel tartrate] | 0.235 ± 0.0042 | 0.278 ± 0.0075 | 0.268 ± 0.0081 | 0.191 ± 0.015 | 0.187 ± 0.00096 | 0.148 ± 0.0055 | 0.347 ± 0.032 | 0.416 ± 0.039 | 0.197 ± 0.0092 | 0.249 ± 0.046 | 0.458 ± 0.043 | 0.409 ± 0.0096 | 0.3434 ± 0.0026
N=C(N)NC(=N)NCCc1ccccc1 [Phenformin hydrochloride] | 0.2497 ± 0.002 | 0.279 ± 0.014 | 0.274 ± 0.0079 | 0.2 ± 0.02 | 0.186 ± 0.0089 | 0.137 ± 0.0039 | 0.378 ± 0.07 | 0.405 ± 0.067 | 0.203 ± 0.0056 | 0.211 ± 0.012 | 0.469 ± 0.053 | 0.416 ± 0.0069 | 0.3729 ± 0.003
CC(C)[C@H]1CC[C@H](C(=O)N[C@H](Cc2ccccc2)C(=O)O)CC1 [Nateglinide] | 0.181 ± 0.0028 | 0.277 ± 0.0054 | 0.246 ± 0.019 | 0.169 ± 0.0079 | 0.114 ± 0.0027 | 0.147 ± 0.0056 | 0.229 ± 0.039 | 0.23 ± 0.021 | 0.1583 ± 0.001 | 0.217 ± 0.06 | 0.6242 ± 0.0051 | 0.22 ± 0.16 | 0.284 ± 0.009
COCC(=O)Nc1c(I)c(C(=O)NCC(O)CO)c(I)c(C(=O)N(C)CC(O)CO)c1I (stereo not drawn) [Iopromide] | 0.259 ± 0.016 | 0.329 ± 0.021 | 0.289 ± 0.014 | 0.237 ± 0.0091 | 0.188 ± 0.0057 | 0.156 ± 0.013 | 0.491 ± 0.0086 | 0.464 ± 0.028 | 0.213 ± 0.022 | 0.257 ± 0.043 | 0.464 ± 0.037 | 0.401 ± 0.019 | 0.349 ± 0.018
CC1(C)S[C@@H]2[C@H](NC(=O)[C@H](NC(=O)N3CCNC3=O)c3ccccc3)C(=O)N2[C@H]1C(=O)O [Azlocillin sodium salt] | 0.238 ± 0.0043 | 0.312 ± 0.008 | 0.276 ± 0.0051 | 0.177 ± 0.0081 | 0.195 ± 0.013 | 0.152 ± 0.015 | 0.31 ± 0.035 | 0.442 ± 0.025 | 0.177 ± 0.015 | 0.222 ± 0.031 | 0.631 ± 0.06 | 0.403 ± 0.017 | 0.361 ± 0.013
COc1ccc(CCN(C)CCCC(C#N)(c2ccc(OC)c(OC)c2)C(C)C)cc1OC (stereo not drawn) [Verapamil hydrochloride] | 0.185 ± 0.0071 | 0.25 ± 0.0055 | 0.27 ± 0.0044 | 0.195 ± 0.0032 | 0.116 ± 0.0045 | 0.149 ± 0.0027 | 0.243 ± 0.048 | 0.346 ± 0.095 | 0.177 ± 0.017 | 0.248 ± 0.044 | 0.461 ± 0.022 | 0.409 ± 0.005 | 0.258 ± 0.014
NC(=O)c1cccnc1 [Nicotinamide] | 0.2773 ± 0.0019 | 0.335 ± 0.0062 | 0.302 ± 0.0031 | 0.263 ± 0.014 | 0.238 ± 0.014 | 0.155 ± 0.0058 | 0.447 ± 0.0077 | 0.45 ± 0.033 | 0.214 ± 0.01 | 0.258 ± 0.043 | 0.509 ± 0.11 | 0.43 ± 0.024 | 0.453 ± 0.0089
Cc1ccnc2c1NC(=O)c1cccnc1N2C1CC1 [Nevirapine] | 0.233 ± 0.0085 | 0.29 ± 0.0079 | 0.254 ± 0.0046 | 0.212 ± 0.0063 | 0.203 ± 0.0086 | 0.14 ± 0.0044 | 0.399 ± 0.051 | 0.391 ± 0.053 | 0.209 ± 0.012 | 0.243 ± 0.0097 | 0.507 ± 0.057 | 0.402 ± 0.014 | 0.343 ± 0.011
N[C@@H](Cc1ccc(O)c(O)c1)C(=O)O [Levodopa] | 0.229 ± 0.0045 | 0.275 ± 0.015 | 0.267 ± 0.015 | 0.199 ± 0.028 | 0.178 ± 0.0063 | 0.138 ± 0.0042 | 0.383 ± 0.026 | 0.455 ± 0.0078 | 0.195 ± 0.0078 | 0.209 ± 0.013 | 0.489 ± 0.052 | 0.413 ± 0.013 | 0.354 ± 0.018
Nc1nc(=O)[nH]cc1F [Flucytosine] | 0.245 ± 0.0069 | 0.309 ± 0.022 | 0.243 ± 0.0058 | 0.187 ± 0.011 | 0.175 ± 0.008 | 0.14 ± 0.0027 | 0.456 ± 0.025 | 0.492 ± 0.026 | 0.21 ± 0.018 | 0.222 ± 0.016 | 0.57 ± 0.021 | 0.411 ± 0.015 | 0.333 ± 0.02
COc1cc(NS(=O)(=O)c2ccc(N)cc2)ncn1 [Sulfamonomethoxine] | 0.222 ± 0.0061 | 0.259 ± 0.022 | 0.173 ± 0.0027 | 0.2 ± 0.0044 | 0.1141 ± 0.00026 | 0.1384 ± 0.0013 | 0.345 ± 0.061 | 0.413 ± 0.018 | 0.166 ± 0.026 | 0.19 ± 0.014 | 0.596 ± 0.092 | 0.422 ± 0.0097 | 0.331 ± 0.0088
Cc1cn([C@H]2C=C[C@@H](CO)O2)c(=O)[nH]c1=O [Stavudine] | 0.163 ± 0.01 | 0.285 ± 0.023 | 0.158 ± 0.017 | 0.121 ± 0.0031 | 0.119 ± 0.0013 | 0.181 ± 0.0073 | 0.157 ± 0.013 | 0.158 ± 0.0091 | 0.192 ± 0.015 | 0.178 ± 0.0066 | 0.512 ± 0.037 | 0.417 ± 0.011 | 0.218 ± 0.012

Source: the supplement of paper PMC9262897, “Low-cost anti-mycobacterial drug discovery using engineered E. coli” (Nature Communications, 2022)
